For ten compounds, cell viability results are on record in the supplement of paper PMC10981050.

Structures are written as SMILES. Several values for one entry are separate records, joined by “and”; a condition that tells them apart may be missing. Equal entries are not always repeated.

This test deals with K562. Description: cell viability relative to vehicle control; higher = less cytotoxic. The note with it: 10 µM; SRSF2 genotype: SRSF2 P95H/wt. The method in brief:
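Screening covered the Selleck bioactive, kinase and epigenetic probe libraries, less identity-inconsistent compounds, on CRISPR-edited mutant clones and isogenic wild-type clones of four leukaemia lines. Cells, at 2000 per well in 50 µL medium, received a single 10 µM acoustically dispensed dose. After 48 h the supernatant was removed and CellTiter-Glo luminescence was read. Viability was analysed in Genedata Screener as percent of the on-plate vehicle control.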
The cell viability is a read-out of living cells in per cent, often relative to untreated cells. `CC1=C(CC[C@@H](C)CO[C@@H]2O[C@H](CO)[C@@H](O)[C@H](O)[C@H]2O)O[C@H]2C[C@H]3[C@@H]4CC=C5C[C@@H](O[C@@H]6O[C@H](CO)[C@@H](O[C@@H]7O[C@@H](C)[C@H](O)[C@@H](O)[C@H]7O)[C@H](O)[C@H]6O[C@@H]6O[C@@H](C)[C@H](O)[C@@H](O)[C@H]6O)CC[C@]5(C)[C@H]4CC[C@]3(C)[C@@H]12` [Pseudoprotodioscin]: the cell viability was 107% and 104%.

As for `O=C(NC[C@H](O)CN1CCc2ccccc2C1)c1cc(NC2COC2)ncn1`, the cell viability is 95.9% and 92.8%. The figure for `CCCc1cc(C)[nH]c(=O)c1CNC(=O)c1cc(-c2ccc(N3CCN(C)CC3)nc2)nc2c1cnn2C(C)C` is 15.9% and 4.45%. Turning to `Cc1cc(NS(=O)(=O)c2ccc(N)cc2)nc(C)n1` [sulfaisodimidine], the cell viability turned out to be 103%. For the compound `Cn1cnc(-c2cc3nccc(Oc4ccc(NC(=S)NC(=O)Cc5ccccc5)cc4F)c3s2)c1`, the cell viability was 80.4% and 84.1%. For `Fc1ccc(C(c2ccc(F)cc2)N2CCN(C/C=C/c3ccccc3)CC2)cc1` [Flunarizine 2HCl], the cell viability was 67.8% and 82.2%. `CNc1cccc(CCOc2ccc3c(c2)CN(CC(F)(F)F)C(=O)[C@H](CC(=O)O)C3)n1`: the cell viability worked out at 101%. With `Cc1cccc(-c2[nH]c(C(C)(C)C)nc2-c2ccc3c(c2)OCO3)n1`, the cell viability was 63.9% and 60.2%. `CCOc1ccc(Cc2cc([C@]34OC[C@](CO)(O3)[C@@H](O)[C@H](O)[C@H]4O)ccc2Cl)cc1` [Ertugliflozin]: the cell viability is 104% and 95.2%.

With `COC(=O)[C@H](c1ccccc1Cl)N1CCc2sccc2C1` [Clopidogrel (Plavix)], the cell viability was 98.2% and 98.5%.
